Hit rate of the full screen: of about 5,500 compounds, about 2,000 (36%) were called active. Another 18% or so got no clear call; they are omitted. Rule as the data show it: active = normalized growth mostly below about 0.91 (no sharp cut-off); inconclusive = no clear call, values can overlap the other calls; inactive = mostly above about 0.92. Some of the results follow.
Experiment: chemical genetic growth profiling, strain panel (AID 1159580);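 also: tested at 20 µM; growth read once vehicle control cultures reached saturation at 30 °C; 1 = growth at the plate median or of vehicle wells; lower values mean less growth of the strain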
Conditions: growth OD

Measured: normalized growth

C[C@]12CCC(=O)C=C1C=CC1C2CC[C@@]2(C)C1CC[C@@]2(O)CCC(=O)O (some centres not stated)
inactive: S. cerevisiae deletion strains, locus YJR075W, strain HOC1, active compounds read low 0.991 | S. cerevisiae deletion strains, locus YKL009W, strain mrt4, active compounds read low 0.962 | S. cerevisiae deletion strains, locus YKL068W, active compounds read low 0.995 | S. cerevisiae deletion strains, locus YKL085W, strain MDH1 (second series), active compounds read low 0.993 | S. cerevisiae deletion strains, locus YKL085W, strain MDH1, active compounds read low 0.993 | S. cerevisiae deletion strains, locus YKL160W, strain elf1, active compounds read low 0.996 | S. cerevisiae deletion strains, locus YKL190W, strain CNB1, active compounds read low 1.01 | S. cerevisiae deletion strains, locus YKR001C, strain vps1, active compounds read low 0.98 | S. cerevisiae deletion strains, locus YKR026C, strain gcn3, active compounds read low 1.03 | S. cerevisiae deletion strains, locus YKR091W, strain srl3, active compounds read low 1.01 | S. cerevisiae deletion strains, locus YLL001W, strain dnm1, active compounds read low 1.01 | S. cerevisiae deletion strains, locus YLL026W, active compounds read low 1 | S. cerevisiae deletion strains, locus YLL041C, strain sdh2, active compounds read low 1.01 | S. cerevisiae deletion strains, locus YLR027C, strain aat2, active compounds read low 1.01 | S. cerevisiae deletion strains, locus YLR039C, strain RIC1, active compounds read low 0.986 | S. cerevisiae deletion strains, locus YLR058C, strain SHM2, active compounds read low 0.994 | S. cerevisiae deletion strains, locus YLR102C, strain apc9, active compounds read low 0.999 | S. cerevisiae deletion strains, locus YLR113W, strain HOG1, active compounds read low 1.06 | S. cerevisiae deletion strains, locus YLR221C, strain rsa3, active compounds read low 1.01 | S. cerevisiae deletion strains, locus YLR258W, strain gsy2, active compounds read low 1.02 | S. cerevisiae deletion strains, locus YLR262C, strain YPT6 (second series), active compounds read low 0.93 | S. cerevisiae deletion strains, locus YLR262C, strain YPT6, active compounds read low 0.983 | S. cerevisiae deletion strains, locus YLR268W, strain sec22, active compounds read low 0.929 | S. cerevisiae deletion strains, locus YLR320W, strain mms22, active compounds read low 1.01 | S. cerevisiae deletion strains, locus YLR330W, strain CHS5, active compounds read low 1.02 | S. cerevisiae deletion strains, locus YLR342W, strain FKS1 (second series), active compounds read low 1.05 | S. cerevisiae deletion strains, locus YLR342W, strain FKS1, active compounds read low 0.995 | S. cerevisiae deletion strains, locus YLR357W, strain rsc2, active compounds read low 1.01 | S. cerevisiae deletion strains, locus YLR370C, strain arc18, active compounds read low 1.02 | S. cerevisiae deletion strains, locus YLR371W, strain rom2, active compounds read low 0.985 | S. cerevisiae deletion strains, locus YLR384C, strain iki3, active compounds read low 1.02 | S. cerevisiae deletion strains, locus YLR418C, strain cdc73, active compounds read low 0.977 | S. cerevisiae deletion strains, locus YML016C, strain PPZ1, active compounds read low 0.99 | S. cerevisiae deletion strains, locus YML032C, strain rad52, active compounds read low 0.978 | S. cerevisiae deletion strains, locus YML120C, strain ndi1, active compounds read low 1.02 | S. cerevisiae deletion strains, locus YML124C, strain tub3, active compounds read low 0.996 | S. cerevisiae deletion strains, locus YMR058W, strain fet3, active compounds read low 1.02 | S. cerevisiae deletion strains, locus YMR078C, strain ctf18, active compounds read low 0.979 | S. cerevisiae deletion strains, locus YMR125W, strain sto1, active compounds read low 1.04 | S. cerevisiae deletion strains, locus YMR129W, active compounds read low 1.03 | S. cerevisiae deletion strains, locus YMR205C, strain PFK2, active compounds read low 1.05 | S. cerevisiae deletion strains, locus YMR223W, strain ubp8, active compounds read low 1.01 | S. cerevisiae deletion strains, locus YMR231W, strain pep5, active compounds read low 1.02 | S. cerevisiae deletion strains, locus YMR263W, strain SAP30, active compounds read low 0.988 | S. cerevisiae deletion strains, locus YMR307W, strain GAS1, active compounds read low 1.01 | S. cerevisiae deletion strains, locus YNL067W, strain RPL9B, active compounds read low 0.969 | S. cerevisiae deletion strains, locus YNL071W, strain lat1, active compounds read low 1.01 | S. cerevisiae deletion strains, locus YNL128W, strain TEP1, active compounds read low 0.995 | S. cerevisiae deletion strains, locus YNL153C, strain GIM3, active compounds read low 0.977 | S. cerevisiae deletion strains, locus YNL183C, strain NPR1, active compounds read low 0.995 | S. cerevisiae deletion strains, locus YNL209W, strain ssb2, active compounds read low 1.02 | S. cerevisiae deletion strains, locus YNL233W, strain BNI4, active compounds read low 0.99 | S. cerevisiae deletion strains, locus YNL248C, strain rpa49, active compounds read low 1.04 | S. cerevisiae deletion strains, locus YNL250W, strain rad50, active compounds read low 0.993 | S. cerevisiae deletion strains, locus YNL271C, strain bni1, active compounds read low 0.986 | S. cerevisiae deletion strains, locus YNL298W, strain CLA4, active compounds read low 0.984 | S. cerevisiae deletion strains, locus YNL307C, strain MCK1, active compounds read low 0.989 | S. cerevisiae deletion strains, locus YNL322C, strain KRE1 (second series), active compounds read low 1.02 | S. cerevisiae deletion strains, locus YNL322C, strain KRE1, active compounds read low 1 | S. cerevisiae deletion strains, locus YNR049C, strain mso1, active compounds read low 1.02 | S. cerevisiae deletion strains, locus YNR052C, strain pop2, active compounds read low 0.996 | S. cerevisiae deletion strains, locus YOL006C, strain TOP1, active compounds read low 0.951 | S. cerevisiae deletion strains, locus YOL012C, strain htz1 1.54 | S. cerevisiae deletion strains, locus YOL147C, strain pex11, active compounds read low 0.989 | S. cerevisiae deletion strains, locus YOR001W, strain rrp6, active compounds read low 1 | S. cerevisiae deletion strains, locus YOR061W, strain CKA2, active compounds read low 0.995 | S. cerevisiae deletion strains, locus YOR069W, strain VPS5, active compounds read low 0.985 | S. cerevisiae deletion strains, locus YOR070C, strain gyp1, active compounds read low 1.03 | S. cerevisiae deletion strains, locus YOR080W, strain dia2, active compounds read low 1.02 | S. cerevisiae deletion strains, locus YOR083W, strain WHI5, active compounds read low 0.965 | S. cerevisiae deletion strains, locus YOR106W, strain vam3, active compounds read low 1.01 | S. cerevisiae deletion strains, locus YOR136W, strain idh2, active compounds read low 0.987 | S. cerevisiae deletion strains, locus YOR144C, strain elg1, active compounds read low 0.994 | S. cerevisiae deletion strains, locus YOR184W, strain ser1, active compounds read low 0.977 | S. cerevisiae deletion strains, locus YOR231W, strain MKK1, active compounds read low 1.05 | S. cerevisiae deletion strains, locus YOR265W, strain rbl2, active compounds read low 1.02 | S. cerevisiae deletion strains, locus YOR270C, strain vph1, active compounds read low 1.05 | S. cerevisiae deletion strains, locus YOR290C, strain snf2, active compounds read low 1.02 | S. cerevisiae deletion strains, locus YOR316C, strain cot1, active compounds read low 0.995 | S. cerevisiae deletion strains, locus YPL051W, strain arl3, active compounds read low 1 | S. cerevisiae deletion strains, locus YPL055C, strain LGE1, active compounds read low 1.02 | S. cerevisiae deletion strains, locus YPL078C, strain atp4, active compounds read low 1.01 | S. cerevisiae deletion strains, locus YPL106C, strain sse1, active compounds read low 1.01 | S. cerevisiae deletion strains, locus YPL240C, strain hsp82, active compounds read low 1.02 | S. cerevisiae deletion strains, locus YPL241C, strain CIN2, active compounds read low 1 | S. cerevisiae deletion strains, locus YPL256C, strain CLN2, active compounds read low 1.1 | S. cerevisiae deletion strains, locus YPR119W, strain clb2, active compounds read low 0.994 | S. cerevisiae deletion strains, locus YPR141C, strain kar3, active compounds read low 0.982 | S. cerevisiae deletion strains, locus YPR163C, strain tif3, active compounds read low 0.991 | S. cerevisiae deletion strains, locus YPR167C, strain met16, active compounds read low 0.995 | S. cerevisiae deletion strains, strain wtn01, active compounds read low 0.953 | S. cerevisiae strains, strain wild type, active compounds read low 1

From PubChem BioAssay AID1159580 (chemical genetic matrix, 2015)
